Most compounds without a hit are left out; they make up all but 4.5% or so of the library.
Rce1 inh – yeast Rce1p protease inhibitors, primary screen, biochemical, fluorescence, cell-free homogeneous | 0.27% of 290,000 active | calls only | CAAX prenyl protease 2 (Saccharomyces cerevisiae (strain ATCC 204508 / S288c)), Q03530 | yeast membranes, quenched prenylated peptide cleavage fluorescence;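 active = fall in fluorescence gain of 50% or more versus controls, with final raw signal at or below 3038400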
Rtt109 HAT inh – inhibitors of C. albicans Rtt109/Vps75 HAT, primary screen, biochemical, ThioGlo CoA-SH fluorescence, plate reader. Histone acetyltransferase RTT109 (Candida albicans (strain SC5314 / ATCC MYA-2876)), …. purified Rtt109/Vps75, 4 h. inhibition, % at 34.9 µM. 0.16% of 330,000 active;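 active = inhibition of at least 50% in every replicate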
HDAC3 inhib – HDAC3 deacetylase inhibitors, primary screen, biochemical, fluorescence, cell-free homogeneous | 0.15% of 320,000 active | AID 2718, 2010 | Histone deacetylase 3 (Homo sapiens), O15379 | inhibition, % at 8.3 µM | recombinant HDAC3, fluorogenic peptide/trypsin coupled; in the data active = inhibition above about 26%, passing the limit was not always enough
Efflux pump inh – inhibitors of Candida efflux pumps in yeast, primary screen, S. cerevisiae, Nile Red, multiplex; S. cerevisiae Candida pump triplex; inhibition, % at 10 µM; 0.44% of 330,000 active; AID 485275, 2010;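 active = plate passing quality check with inhibition over a set limit, or well fluorescence over plate mean plus 4 SD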;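 note: Nile Red retained in pooled yeast measured as flow cytometry median fluorescence; higher means more Nile Red kept so more efflux inhibition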
GRK2 aptamer HTS – compounds blocking aptamer binding on GRK2 – biochemical, human GRK2, bead flow cytometry, HTS, primary screen | Beta-adrenergic receptor kinase 1 (Homo sapiens), P25098 | FAM-aptamer displacement from GRK2 | inhibition of aptamer binding, % at 10 µM | 0.59% of 330,000 active;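 active = inhibition of aptamer binding above 40%, roughly 3 SD of noise, on plates passing a quality check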;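 note: median bead fluorescence of bound FAM aptamer so fluorescent compounds give negative values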
Target sequence (P25098 whole entry, looked up): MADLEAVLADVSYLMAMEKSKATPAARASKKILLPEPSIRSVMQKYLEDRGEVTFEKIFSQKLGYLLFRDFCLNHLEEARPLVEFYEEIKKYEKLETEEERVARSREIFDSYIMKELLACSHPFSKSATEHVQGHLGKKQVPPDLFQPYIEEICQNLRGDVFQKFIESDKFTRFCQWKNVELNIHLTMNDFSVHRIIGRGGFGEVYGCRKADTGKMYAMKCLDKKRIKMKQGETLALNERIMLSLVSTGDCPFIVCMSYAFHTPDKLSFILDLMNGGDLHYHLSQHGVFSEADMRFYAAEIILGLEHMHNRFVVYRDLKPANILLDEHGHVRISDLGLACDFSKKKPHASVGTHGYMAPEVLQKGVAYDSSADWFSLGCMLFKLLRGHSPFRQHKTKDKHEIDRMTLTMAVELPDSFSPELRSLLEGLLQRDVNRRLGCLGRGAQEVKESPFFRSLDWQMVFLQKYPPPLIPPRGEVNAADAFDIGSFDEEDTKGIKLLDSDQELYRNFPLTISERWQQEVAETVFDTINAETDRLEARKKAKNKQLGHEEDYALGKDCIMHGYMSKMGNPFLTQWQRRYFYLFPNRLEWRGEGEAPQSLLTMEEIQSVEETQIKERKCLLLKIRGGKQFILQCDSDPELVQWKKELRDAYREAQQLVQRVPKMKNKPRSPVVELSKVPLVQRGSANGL
ALR inh – inhibitors of human ALR sulfhydryl oxidase, primary screen, biochemical, H2O2 detection, HRP-luminol luminescence, single point; purified ALR, DTT oxidation; inhibition, % (test concentration not listed); 3.8% of 290,000 active; AID 485317, 2010;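 active = mean replicate inhibition above about 79%, with every replicate also reaching it, limit read from the data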
GRK2 CP1 – GRK2 aptamer-displacing inhibitors, retest, confirmation, biochemical, cherry pick 1, bead flow cytometry. aptamer displacement, % at 10 µM. 4% of 2,000 active. shares compounds with GRK2 aptamer HTS. AID 504451, 2011. bead-bound GRK2, FAM-aptamer displacement;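 active = aptamer displacement above 40%, near three times the noise of non-fluorescent compounds, on plates passing quality checks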;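 note: negative values mostly reflect intrinsic compound fluorescence rather than true enhancement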
Aptamer quench SP – counter-screen for GRK2 aptamer inhibitors: fluorescent aptamer quenchers; shares compounds with GRK2 aptamer HTS; Carboxyfluorescein RNA aptamer on beads, flow cytometry quenching; active compounds read low; fluorescence response (% of DMSO), % at 10 µM; 2,000 tested, under 10 active;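 active = compounds that quench the bead-bound fluorescent RNA probe, cutting fluorescence to under half of the solvent control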;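 note: counterscreen run without GRK2 so only probe quenching by compound is measured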
GRK2 CP2 – GRK2 aptamer-displacing inhibitors, hit retest, confirmation, biochemical, cherry pick 2, bead flow cytometry; inhibition of aptamer binding, % at 10 µM; 360 tested, under 10 active; AID 504782, 2011; bead-bound GRK2, FAM-aptamer displacement; shares compounds with GRK2 aptamer HTS;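 active = inhibition of aptamer binding above 40%, about triple the noise seen with nonglowing compounds, on plates passing quality control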;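 note: negative values mostly come from compounds that fluoresce themselves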
FAM quench CP2 – aptamer fluorescence quenching in GRK2 counter-screen. shares compounds with GRK2 aptamer HTS. AID 588494. fluorescence response vs DMSO, % at 10 µM. 360 tested, under 10 active. carboxyfluorescein RNA aptamer beads, flow cytometry quenching; active compounds read low;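 active = response vs DMSO under 50%, meaning signal dropped by over half, treated as fluorescence quencher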;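 note: labelled aptamer on streptavidin beads without GRK2 as a quench counter-screen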
Of the large screens only hits and unclear results are named; the others gave an inactive call (follow-up assays come after a bar, where shown).

Cc1ccc(N2C(=O)N(CC(=O)Nc3ccc(F)c(F)c3)C(=O)C2C)cc1 (centres undefined)	GRK2 aptamer HTS 100 (no result: ALR inh) | GRK2 CP1 inactive | Aptamer quench SP inactive
COc1ccc(CNC(=O)CCc2ccc(S(=O)(=O)N3CCCCCC3)cc2)cc1OC	none (no result: Rce1 inh, HDAC3 inhib, Efflux pump inh, GRK2 aptamer HTS, ALR inh)
CCN(CC)CCCNC(=S)N(Cc1cccnc1)Cc1cc2cc(C)cc(C)c2[nH]c1=O	none (no result: ALR inh) | GRK2 CP1 inactive | Aptamer quench SP inactive
CCOC(=O)CC[C@H](NC(=O)Cn1cnc(C(=O)Nc2ccc(C)c(C)c2)n1)C(=O)OCC	none (no result: Rce1 inh, HDAC3 inhib, ALR inh)
CCc1ccc2nc3c(c(C(=O)O)c2c1)CCC3	none | GRK2 CP2 inactive | FAM quench CP2 inactive
Cc1ccc(-c2ccc(CCC(=O)O)n2CC(=O)O)cc1	GRK2 aptamer HTS 89 | GRK2 CP1 inactive | Aptamer quench SP inactive
Cc1ccc(CNC(=O)COC(=O)c2ccc(S(=O)(=O)N(C)C)cc2)cc1	none
COCCn1nnnc1C(c1ccc(OC)c(OC)c1)N1CCN(C(=O)c2ccco2)CC1 (centres undefined)	none (no result: ALR inh)
O=c1c2ccccc2nnn1CSc1ccccc1	GRK2 aptamer HTS 97 | GRK2 CP2 inactive | FAM quench CP2 inactive
Cc1cc(NC(=O)CSc2nccn2-c2ccc(F)cc2)no1	none
Cc1ccc(-c2nsc(SCC(=O)NCC3CCCO3)n2)cc1 (centres undefined)	none
Cc1ccc(N2C(=O)N(CC(=O)Nc3ccc([N+](=O)[O-])cc3)C(=O)C2C)cc1 (centres undefined)	GRK2 aptamer HTS 100 | GRK2 CP2 inactive | FAM quench CP2 inactive
c1ccc2nc(N3CCCC3)c(N3CCCCC3)nc2c1	none (no result: Rce1 inh, HDAC3 inhib, Efflux pump inh, GRK2 aptamer HTS, ALR inh)
O=c1c2ccccc2nc(SCc2ccccc2)n1Cc1ccco1	none
COC(=O)c1ccccc1S(=O)(=O)NNC(=O)c1nn(C)c(=O)c2ccccc12	none (no result: Rce1 inh)
O=C(CNC(=O)c1ccccc1F)N/N=C/c1ccc2c(c1)OCO2	GRK2 aptamer HTS 82 | GRK2 CP1 inactive | Aptamer quench SP inactive
COc1ccc(N(C(=O)c2ccco2)C(C(=O)NC2CCCC2)c2ccncc2)cc1 (centres undefined)	GRK2 aptamer HTS 83 | GRK2 CP1 inactive | Aptamer quench SP inactive
CC(C)CNC(=O)CSc1nc2nn(-c3ccccc3)c(=O)c-2c2n1CCCCC2	none | GRK2 CP1 inactive | Aptamer quench SP inactive
CCCC(C(=O)Nc1ccc(S(=O)(=O)Nc2nccs2)cc1)c1ccccc1 (centres undefined)	none (no result: Rce1 inh, HDAC3 inhib, Efflux pump inh, GRK2 aptamer HTS, ALR inh)
COc1cccc(CN2CCC(C(=O)N3CCN(c4ccccc4F)CC3)CC2)c1OC	GRK2 aptamer HTS 60 | GRK2 CP2 inactive | FAM quench CP2 inactive
O=C(NC1CCCC1)c1cccc(NC(=O)c2ccco2)c1	none | GRK2 CP1 inactive | Aptamer quench SP inactive
CN1CCN(c2ccc(-c3cccc(NC(=O)COc4ccccc4)c3)nn2)CC1	none (no result: ALR inh) | GRK2 CP1 inactive | Aptamer quench SP inactive
COCc1cc(=O)n2[nH]c(-c3ccccc3)cc2n1	none
CC(=O)N1CCN(c2ccc(NCc3ccc4c(c3)OCO4)cc2)CC1	none (no result: ALR inh)

Source: PubChem BioAssay (several laboratories)
